Screening data (PubChem BioAssay)
PRMT1 inh – inhibitors of human PRMT1 | recombinant PRMT1, activity-based probe fluorescence polarization | AID 652257 | 1.3% of 370,000 active | inhibition, % at 2.79 µM;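 active means inhibition above about 21% made by adding two undisclosed values, limit read from the data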
Target sequence (Q99873 whole entry, looked up): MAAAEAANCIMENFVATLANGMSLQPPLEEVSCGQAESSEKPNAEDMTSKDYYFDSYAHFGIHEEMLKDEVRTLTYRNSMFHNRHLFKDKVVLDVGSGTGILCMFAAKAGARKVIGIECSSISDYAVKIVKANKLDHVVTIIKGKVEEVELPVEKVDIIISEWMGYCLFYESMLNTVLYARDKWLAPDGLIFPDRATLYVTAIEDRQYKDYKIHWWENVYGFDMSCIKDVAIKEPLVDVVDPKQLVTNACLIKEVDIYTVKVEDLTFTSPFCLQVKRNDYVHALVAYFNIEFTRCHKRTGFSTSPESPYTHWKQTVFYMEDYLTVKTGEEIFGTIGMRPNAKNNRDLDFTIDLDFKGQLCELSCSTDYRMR
ALR H2O2 inh – inhibitors of human sulfhydryl oxidase ALR | purified ALR, DTT oxidation, H2O2 HRP-luminol luminescence | inhibition, % (no concentration beside the values) | 3.8% of 290,000 active;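 active means mean replicate inhibition above about 79%, with every replicate also reaching it, limit read from the data; inconclusive means only one of the two criteria met; inactive means mean below limit and not every replicate reaching it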
Target sequence (P55789 whole entry, looked up): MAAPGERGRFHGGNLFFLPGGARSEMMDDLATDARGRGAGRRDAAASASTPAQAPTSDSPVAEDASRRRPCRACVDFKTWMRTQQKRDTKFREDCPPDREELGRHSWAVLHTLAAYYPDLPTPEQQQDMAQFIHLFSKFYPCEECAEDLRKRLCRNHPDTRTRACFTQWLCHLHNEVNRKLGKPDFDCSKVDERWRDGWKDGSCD
LANA-H2A inh – blocks KSHV LANA binding to histone H2A/H2B; Q9QR71; cell-free LANA-H2A/H2B peptide, fluorescence polarization; inhibition, % (concentration not given with the values); 0.6% of 320,000 active; in the data active means inhibition mostly above about 10%, no sharp cut-off; inactive means mostly below about 6.7%
Rtt109 Vps75 – inhibitors of Candida albicans Rtt109/Vps75 histone acetyltransferase | Q5AAJ8 | purified Rtt109/Vps75, ThioGlo CoA-SH fluorescence, 4 h | inhibition, % at 34.9 µM | 0.16% of 330,000 active | AID 540336;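 active means inhibition of at least 50% in every replicate; inconclusive means best replicate reaches 50% inhibition but some replicates fall short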
rCAG binder – r(CAG) repeat RNA binding. TO-PRO-1 dye displacement fluorescence. inhibition, % at 3 µM. 1.3% of 370,000 active. AID 651821;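 active means inhibition above the plate cutoff, the mean of all test compounds on that plate plus 3 SD, cut at about 35% in these data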;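 further: 0% = DMSO alone and 100% = 100 µM mitoxantrone as full dye displacement; higher means more dye released from RNA so lower well fluorescence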
ABHD5-PLIN5 inh – ABHD5-PLIN5 protein interaction inhibition | Q00G26+Q8WTS1 | AID 602281 | 0.78% of 360,000 active | inhibition, % at 4 µM | Split G. princeps luciferase complementation, luminescence, 4 h;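 active means inhibition above the mean inhibition across every tested compound plus 3 SD, cut at about 22% in these data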;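 further: 0% = DMSO only wells and the 100% control is not disclosed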
* marks the source's active call; other numbers are inactive results; ? = inconclusive; · = not tested or not shown. Compounds with a hit are over-represented: about 5.9% of the library has one in this group of screens.

SMILES	PRMT1 inh	ALR H2O2 inh	LANA-H2A inh	Rtt109 Vps75	rCAG binder	ABHD5-PLIN5 inh
O=c1[nH][nH]c(-c2ccccc2O)c1C(C[N+](=O)[O-])c1ccc(Cl)cc1Cl (stereo not given)	-2.2	·	·	-3.2	6.0	1.3
Cc1oc(-c2cccs2)nc1CS(=O)CC(=O)NCCCOC(C)C (stereo not given)	1.0	98.6*	2.5	6.5	3.5	-0.1
CCc1cccc2c(C(C)c3ccccc3O)c[nH]c12 (stereo not given)	0.2	·	·	·	5.9	·
S=C(Nc1cccc(Cl)c1)OC1CCC12CCC(c1ccccc1)CC2 (stereo not given)	-2.1	·	·	·	6.2	·
CCOC(=O)c1nnn(-c2nn3nnnc3c3ccccc23)c1C	-1.4	98.3*	-1.5	1.4	-1.1	-1.3
CN1C(=O)SC(Nc2cccc3ccccc23)C1=O (stereo not given)	-2.4	90.1*	-0.5	-1.8	1.2	-8.1
Cc1ccc(-n2c(SCC(=O)N3CCCC3)nc3c(c2=O)SCC3)cc1	·	87.2*	8.1	·	·	·
COc1ccc(N2CCN(C(=O)C3CC(O)CN3S(=O)(=O)c3ccc([N+](=O)[O-])cc3)CC2)cc1 (stereo not given)	-0.8	84.2*	2.3	-6.9	-1.6	9.2
CC(C)c1c(O)nc(SCC(=O)N2CCCCC2)[nH]c1=O	5.9	53.5	0.1	-1.8	-3.4	-4.5
CSc1nsc(SC)c1-c1ccc(Cl)cc1	0.0	·	·	·	0.1	-0.2
Cc1ccccc1C(=O)NC(=S)Nc1ccccc1C(=O)O	-2.7	23.5	0.4	-3.5	-2.3	-1.0
CC1=N/C(=C/c2ccco2)C(=O)O1	9.6	·	·	14.4	8.6	-2.9
COc1ccc(CCNC(=O)c2ccc3c(c2)ncn3C2CCCCC2)cc1	-3.2	·	·	·	3.4	·
Nc1c(C(=O)O)sc2nc(-c3ccc(F)cc3)cc(-c3ccccc3)c12	13.1	21.3	-0.3	-7.7	16.1	-3.4
CCOC(=O)N1CCN(C(=O)C[C@@H]2C(=O)N(Cc3ccc(OC)cc3)/C3=C/CCCCC[C@@]32C(=O)OCC)CC1	-2.5	·	·	·	-0.4	·
O=C(O)c1ccc(/C=C2/SC(=S)N(Cc3ccccc3)C2=O)cc1	12.7	3.0	-0.4	-2.7	6.0	-1.9
CC1(C(=O)NS(=O)(=O)c2ccccc2C(F)(F)F)CCN1C(=O)CCc1ccccc1 (stereo not given)	-0.7	·	·	·	10.1	6.3
Cc1ccc(Nc2c(-c3ccccn3)nc3cccc(C)n23)cc1	-4.8	98.9*	-5.1	-8.2	-0.8	2.6
CCCn1c(CCC(=O)O)ccc1-c1cccs1	5.1	98.7*	1.2	-12.3	7.0	1.9
COc1ccc(C(=O)n2cc(C(=O)c3cc(C)ccc3O)cn2)cc1	0.2	97.7*	2.0	-3.5	1.2	-4.7
CC(C)C[C@@H]1COc2cc(Br)ccc2S(=O)(=O)N1Cc1cn(Cc2ccc(F)cc2)nn1	0.3	·	·	·	1.8	·
CN(C)/C=C1\C(=O)Nc2ccccc21	2.4	98.9*	4.1	-3.3	0.3	-1.5
COc1ccc(NC(=O)CSc2ccc(NC(C)=O)cc2)cc1S(=O)(=O)N1CCCCC1	0.8	98.8*	-0.8	2.6	1.4	0.1
S=c1[nH]nc(-c2ccc3ccccc3n2)n1-c1ccc2c(c1)OCCO2	4.5	89.5*	11.8	6.1	6.2	-0.6
Cn1nc(SCC(=O)O)sc1=S	-2.6	-6.1	0.3	2.5	2.2	-2.8
SMILES	PRMT1 inh	ALR H2O2 inh	LANA-H2A inh	Rtt109 Vps75	rCAG binder	ABHD5-PLIN5 inh
COC(=O)C1(C(=O)OC)C[C@H](c2ccc(OC)cc2)N(Cc2ccccc2OC)[C@@H]1c1cccs1	1.6	·	·	·	6.0	-6.0
CC1=C(C(=O)N(C)C)CC(CC(=O)NC2CCCCC2)C(=O)N1CCC1=CCCCC1 (stereo not given)	-0.2	·	·	·	0.4	6.5
COC(=O)[C@]12C[C@H](CC(=O)NCc3ccc(C)o3)C(=O)N(Cc3ccco3)C1=C[C@H](C(C)C)O[C@@H]2C1CC1	0.2	·	·	·	-1.7	·
CCN(CC)c1ccc(NS(=O)(=O)c2ccc(OC)cc2)cc1	6.0	99.0*	-0.4	2.2	-2.6	3.4
CCCOc1ccc(-c2nc(CSCC(=O)NC3CC3)c(C)o2)cc1	-3.5	·	·	·	·	·
COc1ccc(NC2CCCN(C(=O)c3ccc(C(C)=O)cc3)C2)cc1 (stereo not given)	1.0	98.0*	-0.1	2.4	-5.3	-2.0
NC(=O)Cn1c(O)c(N=NC(=O)CNC(=O)/C=C/c2ccccc2)c2ccccc21	-1.2	-11.9	23.2*	2.2	5.4	-2.9
COc1ccc(N/N=C(\C#N)C(=N)N2CCOCC2)cc1	-1.7	99.1*	-0.7	20.4	2.5	1.6
CCOc1cccc2sc(N(CCN(C)C)C(=O)/C=C/c3cccs3)nc12	·	-1.1	1.1	-21.9	·	21.4
COC(=O)CSc1nnc(CCc2ccccc2)n1C	-4.8	0.8	11.3*	6.7	-1.5	-2.8
COC1=C[C@H](C(=O)NCc2ccccn2)[C@@]2(C)Cc3ccccc3[C@H]2CC1=O	4.1	·	·	·	5.8	·
O=C1OCC/C1=C\c1ccc(O)cc1	3.4	98.2*	3.4	0.9	0.3	1.6
O=C1Nc2ccccc2/C1=N\N=C\c1ccc(O)c(O)c1	32.7*	98.7*	5.6	10.6	32.5	-3.3
CCC[C@H]1[C@@H](OC(=O)NCc2ccc(OC)c(OC)c2)CC[C@@]23CCCN2C(=O)CCC[C@@H]13	1.9	·	·	·	·	·
CCN=c1scc(C)n1/N=C/c1ccsc1	1.1	98.8*	-0.2	0.4	-2.6	-2.2
COc1cc(OC)c2ccc(=O)oc2c1C(CC(=O)N1CCOCC1)c1ccc(N(C)C)cc1 (stereo not given)	-4.3	98.0*	-0.9	-2.9	0.9	-1.6
CC(C)[C@H](NC(=O)c1ccc(Cl)cc1Cl)C(=O)NNc1cccc(C(=O)O)c1	5.1	7.1	14.5*	-4.6	2.1	9.1
COc1ccc(N2CCN(C(=O)CCS(=O)(=O)c3ccc(C)cc3)CC2)cc1	-4.1	87.8*	1.1	5.3	-6.0	-7.3
CCOC(=O)Nc1ccc2c(c1)N(C(=O)N1CCN(C)CC1)c1ccccc1S2	0.4	97.8*	6.3	-10.7	-3.9	10.7
Nc1ccc2nc(-c3cccnc3)[nH]c2c1	2.7	99.7*	0.0	7.9	-1.0	-6.8
COC(=O)c1ccc(CSc2nnc(CNC(=O)c3ccccc3F)o2)o1	4.1	97.0*	-1.2	-4.0	0.0	-1.3
N#C/C(=C\c1cccc(Cl)c1)C(=O)c1ccccc1	0.4	95.7*	5.5	7.3	2.3	15.5
O=C(Cn1cc(C(=S)N2CCOCC2)c2ccccc21)N1CCOCC1	-1.6	-5.8	3.0	2.3	2.4	-12.1
CCOC(=O)C(=NC(C)C)NNc1cc(Cl)ccc1Cl	-0.1	·	-4.0	·	-2.6	-7.0
CCOC(=O)[C@]12CCC=C1N(CCC1=CCCCC1)C(=O)[C@H](CC(=O)N1CCSCC1)C2	1.5	·	·	·	3.0	-0.7
CCCN(CCC)C(=O)c1ccc2c(c1)N(Cc1ccccc1)C(=O)CS2=O (stereo not given)	23.9*	-1.7	-2.9	-1.8	-13.1	-1.8
